A selection: hits, their analogues and other compounds. The true share with any hit is near 2.5%.
H9c2 TAG inh: inhibitors of triacylglycerol accumulation, primary screen, cell-based, uHTS, fluorescence, H9c2. AID 651582, 2012. inhibition, % at 12.5 µM. 0.66% of 230,000 active. H9c2 cells, Nile Red lipid (TAG) fluorescence; cells loaded with 200 µM oleic acid;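 active = pattern-corrected inhibition of lipid staining of at least 50% with the nuclear-stain viability signal not falling by more than 50%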;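 note: 0% = DMSO wells and 100% = triacsin C control wells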
Cardio protect: cardioprotection against H2O2-induced cell death, primary screen, uHTS, H9c2 cells, ATPLite luminescence | H9c2 cardiomyocytes, H2O2 injury protection, 2 h | protection from H2O2 cell death, % at 20 µM | 0.63% of 360,000 active;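 active = compounds giving at least 50% protection of heart cells from peroxide-induced death in the single-dose screen, raw or plate-pattern-corrected value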;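 note: 0% = DMSO wells with peroxide and 100% = DMSO wells without peroxide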
CRFR2-BP ag: agonists of CRF-BP/CRF-R2 complex, primary screen, cell-based, HEK293, calcium dye fluorescence, uHTS. CRF-binding protein / CRF receptor 2 complex (human). 0.46% of 350,000 active. activation, % at 13.2 µM. calcium dye fluorescence (FLIPR); percent of saturating CRF peptide response;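 active = activation of at least 50%, plus an integration ratio under a set limit after plate pattern correction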;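 note: plate controls were neutral control wells without compound for no effect and CRF at EC100 for full effect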
CRFBP-R2 block: antagonists of CRF-BP/CRF-R2 complex, primary screen, cell-based, HEK293, calcium dye fluorescence, uHTS. CRF-induced calcium fluorescence. inhibition, % at 11.8 µM. 0.59% of 350,000 active. AID 588475, 2011;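 active = inhibition of the ligand-induced calcium signal above about 50% at the single tested concentration, limit read from the data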
SKN-1 block: suppressors of acrylamide-induced Pgst-4::GFP reporter in worms, primary screen, SKN-1 inhibitor project, whole organism, uHTS, GFP/RFP fluorescence ratio, strain VP596; 0.49% of 360,000 active; inhibition, % at 21.8 µM; C. elegans VP596 Pgst-4::GFP/RFP ratio, 24 h;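 active = interference check ratio from 0.5 to 1.5 plus GFP to RFP signal ratio inhibition reaching or exceeding a fixed threshold, cut at about 30% in these data, passing the limit was not always enough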
iPSC survival up: enhancers of single-cell hiPSC survival, primary screen, ATPlite luminescence; 100% = ROCK inhibitor wells, 0% = DMSO; survival enhancement, % at 20 µM; 0.044% of 360,000 active; AID 602274, 2012; in the data active = survival enhancement above about 18%;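 note: cells exposed to compounds for 16 hours before the ATP read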
The depositor's hits bear a star; x = not tested or not shown.

SMILES	H9c2 TAG inh	Cardio protect	CRFR2-BP ag	CRFBP-R2 block	SKN-1 block	iPSC survival up
COc1ccc([N+](=O)[O-])cc1NC(=O)C(C)OC(=O)CSC(C)C(=O)Nc1cc(C)on1 (stereo not drawn)	-5.1	4.2	1.0	22.0	37.1*	-0.4
Oc1ccc(C[C@H]2CN([C@@H](Cc3ccccc3)CN3CCC[C@@H]3CN3C(=S)NC[C@@H]3Cc3ccccc3)C(=S)N2CC2CCCCC2)cc1	x	-9.0	x	x	2.0	-1.7
Cc1ccc(N(CC(=O)NCC2CCCO2)S(=O)(=O)c2ccc(Cl)cc2)cc1C (stereo not drawn)	x	3.3	-2.6	-6.8	35.1*	-0.4
CN(C)CCNc1ccc2ncn3c4ccc(O)cc4c(=O)c1c23	74.7*	0.9	74.8*	-60.2	-26.8	-1.4
O=C(O)c1cc(-c2cccc3ccccc23)nc2ccccc12	x	-8.2	-0.2	5.4	37.2*	-0.6
CC(C)C1Nc2ccc(C(=O)N3CCN(c4ccccn4)CC3)cc2NC1=O (stereo not drawn)	x	51.4*	-0.1	-1.9	5.9	-0.1
CCOC(=O)C1=C(C)N=c2s/c(=C/c3cccc([N+](=O)[O-])c3O)c(=O)n2C1c1ccc(OC)cc1OC (stereo not drawn)	9.8	-9.3	-0.7	59.0*	-12.2	0.4
O=[N+]([O-])c1ccc(/C=N/Nc2nc(N3CCCCC3)nc(N3CCCCC3)n2)cc1	9.4	0.9	0.9	2.9	-3.7	0.8
O=[N+]([O-])c1cc(Cc2ccccc2)cc(C=Nc2ccc(N3CCOCC3)cc2)c1O	x	85.5*	-2.0	-17.5	-3.1	0.4
COc1ccc(NS(=O)(=O)c2ccc(C)cc2)c([N+](=O)[O-])c1	3.7	-3.1	-8.5	30.1	-1.5	-0.6
CCN(CC)C(=O)CSc1ncnc2c1nnn2-c1ccc(F)cc1	3.6	-0.2	-1.9	3.8	-21.9	-0.7
C=CCc1cccc(/C=N/NC(=O)CCC(=O)Nc2ccc(F)cc2)c1O	2.3	56.6*	-0.1	32.4	7.1	-1.5
Cc1ccc(C(=O)OCC(=O)Nc2ccc(Cl)cn2)s1	-20.7	1.7	0.6	6.5	-7.2	-0.2
CCCCNC(=O)c1nc(C2CCNCC2)oc1-c1ccccc1	x	x	x	x	1.5	x
Clc1ccc(-c2nnc(NCc3ccccc3)c3ccccc23)cc1	x	-11.1	-1.9	52.3*	-1.4	-1.3
OC1CCCN(c2c3c(nc4cc(-c5cccc(F)c5)nn24)CCCC3)C1 (stereo not drawn)	1.5	-3.3	-0.1	-27.3	6.9	-0.2
CCn1cc(C2=NC(C(C)C)CO2)c2ccccc21 (stereo not drawn)	-8.4	-14.4	0.8	-33.2	2.3	-0.8
CCCN1C(=O)CC(c2ccc(OC)c(OC)c2)C1=O (stereo not drawn)	x	10.1	x	x	17.5	0.6
COc1ccc(C(=O)/C=C/c2ccc(OC)c(CN3CCOCC3)c2)cc1	x	21.3	-0.1	-15.9	61.1*	-0.1
Fc1ccc(Nc2nc(N3CCOCC3)nc(N3CCOCC3)n2)cc1	x	2.5	2.4	-16.0	13.7	-0.4
C[C@H]1CN([C@@H](C)CO)C(=O)c2cc(-c3cccc(F)c3)cnc2O[C@H]1CN(C)C(=O)c1cnccn1	9.4	8.5	0.6	-3.2	7.1	2.2
COc1ccc2c(c1)C(=O)[C@@H](O)[C@H](c1ccc(OC)c(Br)c1)O2	5.7	51.6*	-2.2	-75.5	-2.2	3.8
CCCc1nc(SCC(=O)Nc2nc3c(s2)CCCC3)c2ccccc2n1	x	-14.2	1.3	-20.1	6.1	21.6*
COc1ccc(C(=O)Cn2c(C(C)=O)nc3ccccc32)cc1	-7.9	7.6	0.4	13.9	4.6	3.2
CCc1nnc(NC(=O)CN2CCN(Cc3ccc(F)cc3)CC2)s1	x	3.6	-0.5	3.8	-12.3	0.2
SMILES	H9c2 TAG inh	Cardio protect	CRFR2-BP ag	CRFBP-R2 block	SKN-1 block	iPSC survival up
CCCN1CCc2c(sc(NC(=O)c3ccc(S(=O)(=O)N4CCN(C(=O)OCC)CC4)cc3)c2C(N)=O)C1	-18.3	-2.6	108.3*	-72.4	-3.8	0.3
CC1CCN(CCC(=O)NN)CC1	12.3	3.9	-1.5	5.7	13.5	-1.5
CCCC(=O)Nc1cc(C)c2c(=O)oc3ccccc3c2n1	19.5	104.5*	-0.5	3.6	20.8	-1.3
COc1ccc(/C=C2\CCC/C(=C\c3ccc(OC)c(OC)c3OC)C2=O)c(OC)c1OC	x	-3.5	-2.5	69.2*	2.0	-0.3
Oc1[nH]c2ccccc2c1N=Nc1ccccc1F	2.3	-8.2	145.0*	-76.7	-12.8	2.3
Brc1ccc(-c2noc(CCc3ccccc3)n2)o1	-16.8	-23.2	1.5	61.2*	7.8	3.8
NC(=O)c1ccc(NC(=O)c2cc(S(=O)(=O)N3CCCCC3)ccc2N2CCOCC2)cc1	19.3	-6.8	-1.0	0.8	-6.5	-0.5
CCOC(=O)CC1C(=O)NCCN1C(=O)c1ccc(Cl)cc1 (stereo not drawn)	x	6.7	0.3	1.1	6.2	0.1
COc1ccc(CN2CCC2(C)C(=O)NCCc2c[nH]c3ccccc23)c2ccccc12 (stereo not drawn)	-10.1	-0.4	x	x	-9.1	6.4
Cc1ccc(F)c(C2C3C=CCC(c4cccc(-c5ccc(N(C)C)cc5)c4)C3C(=O)N2Cc2ccccc2)c1 (stereo not drawn)	37.4	-19.6	1.6	9.8	43.9*	-1.6
Cc1csc(NC(=O)CS(=O)(=O)Cc2ccccc2)n1	7.2	-0.6	-0.8	-5.4	6.1	-1.3
O=C(Nc1ccccc1C(=O)Nc1ccccc1C(=O)O)c1ccccc1	x	-7.8	0.3	53.2*	10.6	2.9
N#CC1=C(SCC(=O)Nc2nccs2)NC(=O)CC1c1ccccc1 (stereo not drawn)	x	9.8	-0.8	18.3	4.1	0.3
CC(C)(C)C(=O)Nc1cc2nn(-c3ccccc3)nc2cc1Cl	9.9	-40.3	3.7	-16.7	42.1*	-7.9
CN(C)c1cccc2c(S(=O)(=O)NC(=O)[C@H]3O[C@@H](n4cnc5c(N)ncnc54)[C@H](O)[C@@H]3O)cccc12	x	4.8	x	x	2.8	-0.7
O=C(NCC1CCCO1)c1[nH]c(C(F)(F)F)nc1-c1ccccc1 (stereo not drawn)	x	5.6	x	x	4.6	-0.8
Cc1cc(-c2ccc(F)cc2)n2ncc(-c3ccccc3)c2n1	-4.6	-22.7	x	x	23.7	-3.7
O=C(O)COc1ccc(-c2nccc(-c3ccccn3)n2)cc1	-11.6	-7.7	-1.1	4.0	-4.4	3.5
CC1CCN(C(=O)C2CCN(S(=O)(=O)c3cccnc3)CC2)CC1	x	-1.3	-1.5	75.1*	11.8	0.4
COc1cc(OC)c2c(-c3ccccc3)cc(=O)oc2c1C(CC(=O)N1CCCC1)c1ccc2c(c1)OCO2 (stereo not drawn)	6.7	-3.5	0.0	3.5	1.3	-1.3
O=C(O)c1ccc(-c2nc(-c3ccc(Cl)cc3)cs2)cc1	x	-1.9	-3.4	53.3*	7.5	-0.1
O=C(O)c1cc(C(=O)C2CC2)c[nH]1	x	1.5	4.2	-16.1	-4.7	23.2*

High-throughput results (PubChem)
